Source: PMC7862700, “An all-to-all approach to the identification of sequence-specific readers for epigenetic DNA modifications on cytosine”

Legend:
Experiment in all cases: DAPPL (digital affinity profiling via proximity ligation, sequencing); 10 mM Tris-HCl pH 7.5, 50 mM NaCl, 1 mM DTT, 4% glycerol, room temperature, 30 min; GST-TFs on glutathione beads, 16-mer random dsDNA library, 0.1% formaldehyde crosslink after washing; high values mean tight binding
Details in all cases: protein: recombinant; tags: N-terminal GST; dsDNA, one strand shown
ERF = molecular target: T1, ERF (Homo sapiens, UniProt P50548 1-548)
T1 sequence: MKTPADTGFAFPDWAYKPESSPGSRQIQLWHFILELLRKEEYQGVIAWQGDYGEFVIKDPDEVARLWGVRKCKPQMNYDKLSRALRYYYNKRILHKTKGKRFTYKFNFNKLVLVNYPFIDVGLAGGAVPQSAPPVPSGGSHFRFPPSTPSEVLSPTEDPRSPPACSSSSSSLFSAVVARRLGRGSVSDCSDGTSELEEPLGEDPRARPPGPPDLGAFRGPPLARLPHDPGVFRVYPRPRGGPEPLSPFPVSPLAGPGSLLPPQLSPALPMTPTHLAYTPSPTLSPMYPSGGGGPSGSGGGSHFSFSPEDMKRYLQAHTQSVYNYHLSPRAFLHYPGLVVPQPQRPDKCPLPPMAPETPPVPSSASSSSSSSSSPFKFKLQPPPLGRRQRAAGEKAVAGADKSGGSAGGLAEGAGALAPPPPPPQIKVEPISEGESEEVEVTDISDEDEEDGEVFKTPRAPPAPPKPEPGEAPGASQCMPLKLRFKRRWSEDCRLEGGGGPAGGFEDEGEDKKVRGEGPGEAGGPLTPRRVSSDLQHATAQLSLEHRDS
Outline: (§1)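 Each value of binding signal is a hexamer's read frequency for a factor divided by the same hexamer's frequency in the tag-only sample. Barcoded, bead-captured GST fusions of human transcription factors made in yeast were pooled with that sample and incubated with 200 nmole of a random double-stranded 16-mer DNA library in Tris/NaCl/DTT/glycerol buffer at room temperature for 30 min. Washing, 0.1% formaldehyde crosslinking, proximity ligation, PCR and Illumina NextSeq500 sequencing followed.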

ETV3L = molecular target: T2, ETV3L (Homo sapiens, UniProt Q6ZN32 1-361)
T2 sequence: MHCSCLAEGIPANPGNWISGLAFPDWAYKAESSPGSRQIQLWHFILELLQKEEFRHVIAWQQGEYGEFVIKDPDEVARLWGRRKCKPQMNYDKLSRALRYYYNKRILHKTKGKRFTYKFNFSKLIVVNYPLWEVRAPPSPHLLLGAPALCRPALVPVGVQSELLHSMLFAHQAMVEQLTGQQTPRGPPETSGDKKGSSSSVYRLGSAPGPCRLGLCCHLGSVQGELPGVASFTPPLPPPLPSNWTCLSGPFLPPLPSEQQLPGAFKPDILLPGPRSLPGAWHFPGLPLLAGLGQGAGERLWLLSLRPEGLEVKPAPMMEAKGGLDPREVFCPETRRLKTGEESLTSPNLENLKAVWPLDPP
Outline: as §1

ETS2 = molecular target: T3, ETS2 (Homo sapiens, UniProt P15036 1-469)
T3 sequence: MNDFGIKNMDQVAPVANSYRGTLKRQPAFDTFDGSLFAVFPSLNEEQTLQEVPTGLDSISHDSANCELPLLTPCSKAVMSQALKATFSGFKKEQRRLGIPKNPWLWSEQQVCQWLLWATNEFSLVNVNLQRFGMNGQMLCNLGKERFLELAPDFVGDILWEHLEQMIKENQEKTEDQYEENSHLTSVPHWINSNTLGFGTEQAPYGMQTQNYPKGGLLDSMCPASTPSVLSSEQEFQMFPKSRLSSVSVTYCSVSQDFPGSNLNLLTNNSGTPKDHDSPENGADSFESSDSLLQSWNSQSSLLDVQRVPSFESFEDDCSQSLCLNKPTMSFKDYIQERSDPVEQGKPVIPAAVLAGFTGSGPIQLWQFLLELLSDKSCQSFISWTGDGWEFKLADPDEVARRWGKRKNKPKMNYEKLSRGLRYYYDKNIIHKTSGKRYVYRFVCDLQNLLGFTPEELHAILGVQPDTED
Outline: as §1

SPDEF = molecular target: T4, SPDEF (Homo sapiens, UniProt O95238 1-335)
T4 sequence: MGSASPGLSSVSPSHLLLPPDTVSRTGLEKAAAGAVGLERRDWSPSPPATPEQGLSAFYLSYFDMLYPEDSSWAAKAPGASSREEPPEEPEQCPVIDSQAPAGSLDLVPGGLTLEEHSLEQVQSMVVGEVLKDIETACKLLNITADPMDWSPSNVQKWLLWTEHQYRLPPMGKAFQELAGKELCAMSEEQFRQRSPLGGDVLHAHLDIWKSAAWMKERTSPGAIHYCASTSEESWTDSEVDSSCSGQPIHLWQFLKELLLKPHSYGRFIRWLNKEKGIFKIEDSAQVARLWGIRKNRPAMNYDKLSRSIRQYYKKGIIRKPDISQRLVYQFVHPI
Outline: as §1

ETV7 = molecular target: T5, ETV7 (Homo sapiens, UniProt Q9Y603 1-341)
T5 sequence: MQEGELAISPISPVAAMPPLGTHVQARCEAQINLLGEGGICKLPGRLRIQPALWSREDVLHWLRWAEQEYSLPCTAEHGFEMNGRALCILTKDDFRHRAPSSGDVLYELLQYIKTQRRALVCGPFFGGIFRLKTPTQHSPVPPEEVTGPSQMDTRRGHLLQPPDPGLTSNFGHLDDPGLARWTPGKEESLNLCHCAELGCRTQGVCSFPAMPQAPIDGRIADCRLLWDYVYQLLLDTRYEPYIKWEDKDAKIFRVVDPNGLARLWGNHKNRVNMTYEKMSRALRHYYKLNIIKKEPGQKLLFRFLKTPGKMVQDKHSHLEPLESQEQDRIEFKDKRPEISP
Outline: as §1

ELF5 = molecular target: T6, ELF5 (Homo sapiens, UniProt Q9UKW6-2 1-255)
T6 sequence: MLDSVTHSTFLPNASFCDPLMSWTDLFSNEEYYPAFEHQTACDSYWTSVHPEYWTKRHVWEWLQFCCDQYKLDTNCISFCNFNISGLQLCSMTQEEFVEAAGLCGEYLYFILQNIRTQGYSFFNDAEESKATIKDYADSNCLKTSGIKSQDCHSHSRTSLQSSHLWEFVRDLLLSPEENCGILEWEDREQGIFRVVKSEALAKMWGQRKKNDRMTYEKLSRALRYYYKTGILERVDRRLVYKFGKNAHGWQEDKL
Outline: as §1

ETV3 = molecular target: T7, ETV3 (Homo sapiens, UniProt P41162-2 1-143)
T7 sequence: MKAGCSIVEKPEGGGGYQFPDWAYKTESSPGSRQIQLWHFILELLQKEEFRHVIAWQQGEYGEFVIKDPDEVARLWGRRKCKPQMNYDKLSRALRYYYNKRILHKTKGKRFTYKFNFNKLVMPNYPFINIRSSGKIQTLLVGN
Outline: as §1

ETV6 = ETV6 (Homo sapiens, UniProt P41212 1-452)
ETV6, sequence (P41212 whole entry): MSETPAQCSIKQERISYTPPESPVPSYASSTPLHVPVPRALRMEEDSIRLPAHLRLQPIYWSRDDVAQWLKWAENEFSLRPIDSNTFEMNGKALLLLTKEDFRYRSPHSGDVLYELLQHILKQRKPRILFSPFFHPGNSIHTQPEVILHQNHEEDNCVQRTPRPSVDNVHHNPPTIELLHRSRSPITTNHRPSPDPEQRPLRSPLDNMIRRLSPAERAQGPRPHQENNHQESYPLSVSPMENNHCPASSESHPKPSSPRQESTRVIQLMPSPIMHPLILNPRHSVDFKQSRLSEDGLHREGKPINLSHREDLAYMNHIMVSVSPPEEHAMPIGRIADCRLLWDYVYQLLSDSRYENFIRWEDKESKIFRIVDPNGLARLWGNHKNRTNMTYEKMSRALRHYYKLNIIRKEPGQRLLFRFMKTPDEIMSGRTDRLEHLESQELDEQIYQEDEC
Outline: as §1

| Sequence | binding signal (ERF) | binding signal (ETV3L) | binding signal (ETS2) | binding signal (SPDEF) | binding signal (ETV7) | binding signal (ELF5) | binding signal (ETV3) | binding signal (ETV6) |
| --- | --- | --- | --- | --- | --- | --- | --- | --- |
| ACGGCT | 1.16 fold enrichment (6-mer frequency, TF over GST control) | 1.23 fold enrichment (6-mer frequency, TF over GST control) | 1.19 fold enrichment (6-mer frequency, TF over GST control) | 1.18 fold enrichment (6-mer frequency, TF over GST control) | 1.03 fold enrichment (6-mer frequency, TF over GST control) | 1.07 fold enrichment (6-mer frequency, TF over GST control) | 1.11 fold enrichment (6-mer frequency, TF over GST control) | 1.16 fold enrichment (6-mer frequency, TF over GST control) |
| ACTTAA | 1.26 fold enrichment (6-mer frequency, TF over GST control) | 1.16 fold enrichment (6-mer frequency, TF over GST control) | 1.19 fold enrichment (6-mer frequency, TF over GST control) | 1.17 fold enrichment (6-mer frequency, TF over GST control) | 1.27 fold enrichment (6-mer frequency, TF over GST control) | 1.16 fold enrichment (6-mer frequency, TF over GST control) | 1.17 fold enrichment (6-mer frequency, TF over GST control) | 1.21 fold enrichment (6-mer frequency, TF over GST control) |
| TATAGC | 1.24 fold enrichment (6-mer frequency, TF over GST control) | 1.25 fold enrichment (6-mer frequency, TF over GST control) | 1.18 fold enrichment (6-mer frequency, TF over GST control) | 1.18 fold enrichment (6-mer frequency, TF over GST control) | 1.19 fold enrichment (6-mer frequency, TF over GST control) | 1.13 fold enrichment (6-mer frequency, TF over GST control) | 1.2 fold enrichment (6-mer frequency, TF over GST control) | 1.15 fold enrichment (6-mer frequency, TF over GST control) |
| AAAGAA | 1.27 fold enrichment (6-mer frequency, TF over GST control) | 1.19 fold enrichment (6-mer frequency, TF over GST control) | 1.26 fold enrichment (6-mer frequency, TF over GST control) | 1.18 fold enrichment (6-mer frequency, TF over GST control) | 1.36 fold enrichment (6-mer frequency, TF over GST control) | 1.23 fold enrichment (6-mer frequency, TF over GST control) | 1.2 fold enrichment (6-mer frequency, TF over GST control) | 1.3 fold enrichment (6-mer frequency, TF over GST control) |
| ATATGA | 1.13 fold enrichment (6-mer frequency, TF over GST control) | 1.14 fold enrichment (6-mer frequency, TF over GST control) | 1.09 fold enrichment (6-mer frequency, TF over GST control) | 1.05 fold enrichment (6-mer frequency, TF over GST control) | 1.12 fold enrichment (6-mer frequency, TF over GST control) | 1.1 fold enrichment (6-mer frequency, TF over GST control) | 1.08 fold enrichment (6-mer frequency, TF over GST control) | 1.06 fold enrichment (6-mer frequency, TF over GST control) |
| GTCTCT | 1.16 fold enrichment (6-mer frequency, TF over GST control) | 1.35 fold enrichment (6-mer frequency, TF over GST control) | 1.32 fold enrichment (6-mer frequency, TF over GST control) | 1.15 fold enrichment (6-mer frequency, TF over GST control) | 1.02 fold enrichment (6-mer frequency, TF over GST control) | 1.11 fold enrichment (6-mer frequency, TF over GST control) | 1.27 fold enrichment (6-mer frequency, TF over GST control) | 1.19 fold enrichment (6-mer frequency, TF over GST control) |
| CCACTC | 1.13 fold enrichment (6-mer frequency, TF over GST control) | 1.28 fold enrichment (6-mer frequency, TF over GST control) | 1.21 fold enrichment (6-mer frequency, TF over GST control) | 1.26 fold enrichment (6-mer frequency, TF over GST control) | 1.21 fold enrichment (6-mer frequency, TF over GST control) | 1.19 fold enrichment (6-mer frequency, TF over GST control) | 1.14 fold enrichment (6-mer frequency, TF over GST control) | 1.13 fold enrichment (6-mer frequency, TF over GST control) |
